# What was measured:
# Test in all cases: DAPPL (digital affinity profiling via proximity ligation, sequencing); 10 mM Tris-HCl pH 7.5, 50 mM NaCl, 1 mM DTT, 4% glycerol, room temperature, 30 min; GST-TFs on glutathione beads, 16-mer random dsDNA library, 0.1% formaldehyde crosslink after washing; high values mean tight binding
# Settings in all cases: protein: recombinant; tags: N-terminal GST; dsDNA, one strand shown
# GABPA = target: T1, GABPA (Homo sapiens, UniProt Q06546 1-454)
# T1 sequence: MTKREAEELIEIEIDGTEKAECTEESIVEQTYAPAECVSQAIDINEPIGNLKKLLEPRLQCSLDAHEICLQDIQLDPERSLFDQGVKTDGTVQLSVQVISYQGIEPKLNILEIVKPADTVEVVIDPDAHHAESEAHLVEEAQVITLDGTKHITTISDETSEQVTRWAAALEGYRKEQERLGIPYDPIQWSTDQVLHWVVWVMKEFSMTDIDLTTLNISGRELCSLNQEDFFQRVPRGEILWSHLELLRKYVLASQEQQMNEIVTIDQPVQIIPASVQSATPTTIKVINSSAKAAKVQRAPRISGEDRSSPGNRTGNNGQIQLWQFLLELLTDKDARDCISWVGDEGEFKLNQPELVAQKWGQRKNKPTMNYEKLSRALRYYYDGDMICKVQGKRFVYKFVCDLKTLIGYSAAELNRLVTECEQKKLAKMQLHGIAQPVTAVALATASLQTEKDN
# In short: (§1)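 Yeast served to express human transcription factors as GST fusions, which were then captured on glutathione beads and labelled with DNA barcodes. Pooled with a tag-only sample, they were incubated with 200 nmole of a 16-mer random double-stranded DNA library for 30 min at room temperature in Tris/NaCl/DTT/glycerol buffer, washed, crosslinked with 0.1% formaldehyde, ligated by proximity, amplified by PCR and sequenced. Dividing each hexamer's read frequency for a factor by its frequency for the tag-only sample gives the binding signal.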
# EHF = target: T2, EHF (Homo sapiens, UniProt Q9NZC4 1-300)
# T2 sequence: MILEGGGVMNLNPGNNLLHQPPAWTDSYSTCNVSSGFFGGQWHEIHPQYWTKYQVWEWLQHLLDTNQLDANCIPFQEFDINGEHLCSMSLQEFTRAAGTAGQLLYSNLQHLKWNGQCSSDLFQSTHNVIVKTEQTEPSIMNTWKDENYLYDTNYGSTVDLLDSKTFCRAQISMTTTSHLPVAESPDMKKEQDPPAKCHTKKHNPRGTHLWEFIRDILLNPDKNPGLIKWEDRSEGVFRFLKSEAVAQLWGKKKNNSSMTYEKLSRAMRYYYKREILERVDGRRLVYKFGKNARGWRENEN
# In short: as §1
# SPI1 = SPI1 (Homo sapiens, UniProt P17947 1-270)
# In short: as §1
# ELK3 = target: T3, ELK3 (Homo sapiens, UniProt P41970 1-407)
# T3 sequence: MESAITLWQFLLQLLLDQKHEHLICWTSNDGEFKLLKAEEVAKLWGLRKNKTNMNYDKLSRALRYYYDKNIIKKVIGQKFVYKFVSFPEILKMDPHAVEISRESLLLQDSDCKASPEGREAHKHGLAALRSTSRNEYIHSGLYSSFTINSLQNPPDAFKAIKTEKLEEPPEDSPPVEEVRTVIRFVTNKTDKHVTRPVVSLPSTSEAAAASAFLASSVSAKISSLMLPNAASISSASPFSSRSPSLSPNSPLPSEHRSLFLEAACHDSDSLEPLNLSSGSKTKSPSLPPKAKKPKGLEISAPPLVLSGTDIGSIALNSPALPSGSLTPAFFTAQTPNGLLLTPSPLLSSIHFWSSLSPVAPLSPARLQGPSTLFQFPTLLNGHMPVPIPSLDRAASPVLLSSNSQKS
# In short: as §1
# ELF3 = target: T4, ELF3 (Homo sapiens, UniProt P78545 1-371)
# T4 sequence: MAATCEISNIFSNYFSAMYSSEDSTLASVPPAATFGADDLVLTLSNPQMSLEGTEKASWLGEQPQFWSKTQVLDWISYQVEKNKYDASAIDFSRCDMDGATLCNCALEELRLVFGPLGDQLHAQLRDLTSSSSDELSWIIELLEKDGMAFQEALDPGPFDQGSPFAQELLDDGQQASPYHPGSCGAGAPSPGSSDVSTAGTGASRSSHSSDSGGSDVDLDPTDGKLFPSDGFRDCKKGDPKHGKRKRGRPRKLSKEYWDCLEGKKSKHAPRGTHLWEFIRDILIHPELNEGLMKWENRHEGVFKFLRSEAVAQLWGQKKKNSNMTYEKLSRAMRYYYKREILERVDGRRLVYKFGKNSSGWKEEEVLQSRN
# In short: as §1
# ETV1 = ETV1 (Homo sapiens, UniProt P50549 1-477)
# Chain of ETV1 (P50549 whole entry): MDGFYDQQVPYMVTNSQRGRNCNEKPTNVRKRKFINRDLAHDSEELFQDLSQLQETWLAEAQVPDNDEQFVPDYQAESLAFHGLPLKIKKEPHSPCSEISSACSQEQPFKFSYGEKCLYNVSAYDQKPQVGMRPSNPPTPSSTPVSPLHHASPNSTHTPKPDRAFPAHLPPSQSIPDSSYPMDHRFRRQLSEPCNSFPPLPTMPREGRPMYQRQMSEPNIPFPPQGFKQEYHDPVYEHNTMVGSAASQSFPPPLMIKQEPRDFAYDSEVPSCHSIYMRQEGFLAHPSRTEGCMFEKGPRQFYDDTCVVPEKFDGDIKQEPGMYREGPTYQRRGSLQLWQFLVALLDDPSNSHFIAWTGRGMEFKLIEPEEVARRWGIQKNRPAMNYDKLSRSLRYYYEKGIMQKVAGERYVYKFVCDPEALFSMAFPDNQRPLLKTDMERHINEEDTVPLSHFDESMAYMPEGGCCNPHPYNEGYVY
# In short: as §1
# ERF = target: T5, ERF (Homo sapiens, UniProt P50548 1-548)
# T5 sequence: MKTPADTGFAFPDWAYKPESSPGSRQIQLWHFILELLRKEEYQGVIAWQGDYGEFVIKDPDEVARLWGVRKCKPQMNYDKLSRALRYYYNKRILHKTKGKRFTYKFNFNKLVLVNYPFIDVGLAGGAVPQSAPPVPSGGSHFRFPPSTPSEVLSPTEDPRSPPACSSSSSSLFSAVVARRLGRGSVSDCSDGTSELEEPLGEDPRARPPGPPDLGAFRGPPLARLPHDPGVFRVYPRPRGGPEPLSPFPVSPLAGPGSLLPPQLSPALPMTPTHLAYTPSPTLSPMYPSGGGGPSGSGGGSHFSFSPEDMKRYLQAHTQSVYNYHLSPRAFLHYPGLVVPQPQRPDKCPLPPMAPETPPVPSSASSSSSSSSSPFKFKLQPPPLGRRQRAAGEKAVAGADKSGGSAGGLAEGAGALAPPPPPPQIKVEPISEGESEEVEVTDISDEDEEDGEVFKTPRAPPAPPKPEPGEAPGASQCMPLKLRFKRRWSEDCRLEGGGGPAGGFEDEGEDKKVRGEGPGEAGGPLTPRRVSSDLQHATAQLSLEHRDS
# In short: as §1
# ETV3 = target: T6, ETV3 (Homo sapiens, UniProt P41162-2 1-143)
# T6 sequence: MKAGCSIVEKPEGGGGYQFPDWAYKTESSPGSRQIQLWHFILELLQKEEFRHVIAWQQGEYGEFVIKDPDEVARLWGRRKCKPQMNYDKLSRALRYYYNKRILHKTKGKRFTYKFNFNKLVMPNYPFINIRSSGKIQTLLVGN
# In short: as §1
# ETV6 = ETV6 (Homo sapiens, UniProt P41212 1-452)
# Chain of ETV6 (P41212 whole entry): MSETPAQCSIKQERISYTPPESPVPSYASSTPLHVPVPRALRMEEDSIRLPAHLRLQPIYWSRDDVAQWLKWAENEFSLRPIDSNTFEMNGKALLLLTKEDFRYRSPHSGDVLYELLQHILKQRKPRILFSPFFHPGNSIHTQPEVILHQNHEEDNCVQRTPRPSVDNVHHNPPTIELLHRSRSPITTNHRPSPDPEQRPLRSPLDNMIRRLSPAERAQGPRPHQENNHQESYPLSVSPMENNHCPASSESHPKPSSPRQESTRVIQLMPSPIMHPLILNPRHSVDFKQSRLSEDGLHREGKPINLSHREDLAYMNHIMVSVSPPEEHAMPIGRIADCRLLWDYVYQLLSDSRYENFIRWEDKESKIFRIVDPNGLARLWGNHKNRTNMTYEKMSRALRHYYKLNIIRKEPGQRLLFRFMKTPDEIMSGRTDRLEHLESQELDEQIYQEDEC
# In short: as §1
# ETV7 = target: T7, ETV7 (Homo sapiens, UniProt Q9Y603 1-341)
# T7 sequence: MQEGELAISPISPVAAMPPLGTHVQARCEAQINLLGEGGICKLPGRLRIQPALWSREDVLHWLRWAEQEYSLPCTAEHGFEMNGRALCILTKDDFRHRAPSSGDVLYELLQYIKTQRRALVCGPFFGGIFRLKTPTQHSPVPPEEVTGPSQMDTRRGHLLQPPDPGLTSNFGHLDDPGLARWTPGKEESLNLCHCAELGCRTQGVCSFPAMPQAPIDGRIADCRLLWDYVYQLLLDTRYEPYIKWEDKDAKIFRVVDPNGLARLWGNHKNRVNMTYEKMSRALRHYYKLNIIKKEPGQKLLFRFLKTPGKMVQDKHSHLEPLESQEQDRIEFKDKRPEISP
# In short: as §1
sequence,measurement,setting,value
AGTAAA,binding signal,GABPA,"1.02 fold enrichment (6-mer frequency, TF over GST control)"
same,binding signal,EHF,"1.03 fold enrichment (6-mer frequency, TF over GST control)"
same,binding signal,SPI1,"1.22 fold enrichment (6-mer frequency, TF over GST control)"
same,binding signal,ELK3,"1.06 fold enrichment (6-mer frequency, TF over GST control)"
same,binding signal,ELF3,"1.08 fold enrichment (6-mer frequency, TF over GST control)"
same,binding signal,ETV1,"1.04 fold enrichment (6-mer frequency, TF over GST control)"
same,binding signal,ERF,"1.01 fold enrichment (6-mer frequency, TF over GST control)"
same,binding signal,ETV3,"1.03 fold enrichment (6-mer frequency, TF over GST control)"
same,binding signal,ETV6,"1.11 fold enrichment (6-mer frequency, TF over GST control)"
GCGAAA,binding signal,SPI1,"1.02 fold enrichment (6-mer frequency, TF over GST control)"
same,binding signal,ETV7,"1.04 fold enrichment (6-mer frequency, TF over GST control)"
